This is a sample that favours compounds with a hit; in the whole collection about 1% have one here.
DUSP3 inh = blocks human VHR1 dual specificity phosphatase | P51452 | recombinant VHR phosphatase, pNPP absorbance | inhibition, % at 13.3 µM | 290,000 compounds, 0.52% hits | AID 1654; in the data active = inhibition above about 50%
Target sequence (P51452 whole entry, looked up): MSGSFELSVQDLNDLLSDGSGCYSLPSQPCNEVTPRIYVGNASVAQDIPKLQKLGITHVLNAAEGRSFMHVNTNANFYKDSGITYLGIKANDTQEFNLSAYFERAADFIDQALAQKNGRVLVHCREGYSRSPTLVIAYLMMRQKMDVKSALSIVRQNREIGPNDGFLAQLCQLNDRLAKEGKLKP
FadD28 FP inh = inhibitors of Mycobacterium tuberculosis FadD28 bisubstrate binding; FadD28 bisubstrate probe binding, fluorescence polarization; inhibition, % at 12.5 µM; 360,000 compounds, 0.22% hits; in the data active = inhibition above about 8.5%, passing the limit was not always enough
Y pestis TopoI = Y. pestis Topo-I inhibition via cleavage products; 360,000 compounds, 0.064% hits; activity, % at 10 µM; Y. pestis Topo-I cleavage product accumulation, plate reader; in the data active = activity above about 50%, passing the limit was not always enough
BioA inh = BioA (M. tuberculosis) enzyme inhibition; purified M. tuberculosis BioA enzyme, plate reader; inhibition, % at 9.99 µM; 360,000 compounds, 0.096% hits; AID 602481; in the data active = inhibition above about 40%
MazEF act = activators of E. coli MazEF toxin-antitoxin RNase | P0AE70 | FAM/BHQ RNA-DNA oligo cleavage fluorescence, 5 h | activation, % at 20 µM | 350,000 compounds, 0.32% hits; in the data active = activation above about 50%
Target sequence (P0AE70 whole entry, looked up): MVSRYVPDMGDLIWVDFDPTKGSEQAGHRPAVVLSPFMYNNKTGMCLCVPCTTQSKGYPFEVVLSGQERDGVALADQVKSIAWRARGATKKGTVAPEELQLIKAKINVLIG
TcdB GH inh = inhibitors of Clostridioides difficile toxin B glycohydrolase; inhibition, % at 9.99 µM; P18177; 350,000 compounds, 0.24% hits; TcdB glycohydrolase enzymatic assay, plate reader; in the data active = inhibition above about 10%
Active calls of the source: *; · = no result given.

SMILES | DUSP3 inh | FadD28 FP inh | Y pestis TopoI | BioA inh | MazEF act | TcdB GH inh
COc1ccc(C(=O)NC(CC(=O)O)c2cc([N+](=O)[O-])ccc2Cl)c(SC)c1 (stereo not given) | -8.7 | 2.4 | 5.9 | · | -2.9 | 33.7*
C=CCNc1nc(N2CCOCC2)c(C#N)c2c1CN(C)CC2 | -3.7 | 1.6 | 0.0 | · | 53.8* | ·
COc1cc(/C=N/NC(N)=S)ccc1OCc1ccc(C)cc1 | -5.7 | 15.8* | 10.7 | · | 14.0 | 1.8
O=C(CNc1ccccc1C(=O)O)c1ccccc1 | 8.4 | -0.1 | -0.7 | -1.0 | 5.6 | 0.5
O=C(C[C@H]1CC[C@@H]2[C@H](COC[C@H](O)CN2C(=O)Nc2ccc(Cl)c(Cl)c2)O1)NCc1ccccc1 | · | · | · | 3.2 | · | -0.8
Oc1ccc(N=Nc2ccccc2-c2nn[nH]n2)c(O)c1 | 34.4 | 22.2* | -15.0 | 5.9 | -0.5 | -47.5
CCCCc1ccc(N2C(=O)[C@@H]3C(CC(N)=O)NC4(C(=O)Nc5ccc(F)cc54)[C@@H]3C2=O)cc1 (stereo not given in full) | 51.2* | -0.1 | 10.5 | 0.3 | 4.1 | ·
CCOC(=O)c1c(S(=O)(=O)N2CCN(Cc3ccccc3)CC2)c(C)n(C)c1C | 18.4 | -0.3 | 19.7 | -0.5 | 1.8 | 0.5
CN1C(=O)c2cc(NC(=O)c3ccc(F)c(F)c3)ccc2OC[C@H]2O[C@@H](CC(=O)O)CC[C@H]21 | · | · | · | 10.0 | · | ·
Nc1nnc(SCCCOc2ccc(F)cc2)s1 | -15.5 | 12.9* | 7.6 | -2.3 | 3.1 | 1.8
C[C@@H]1CCCCO[C@H](CN(C)C(=O)Nc2ccc3c(c2)OCO3)[C@H](C)CN([C@H](C)CO)C(=O)c2cc(NC(=O)NC3CCCCC3)ccc2O1 | · | · | · | -1.4 | · | ·
COc1ccc(CN(C)C[C@H]2OCCCC[C@@H](C)Oc3ccc(NS(=O)(=O)c4ccc(C)cc4)cc3C(=O)N([C@@H](C)CO)C[C@@H]2C)cc1 | · | · | · | -1.5 | · | -2.9
C[C@@H]1CCCCO[C@H](CN(C)CC2CCCCC2)[C@H](C)CN([C@H](C)CO)C(=O)c2cc(NC(=O)C3CCCCC3)ccc2O1 | · | · | · | 0.6 | · | -6.1
CCOc1ccc(-n2ccnc2SCC(=O)Nc2nnc(CC)s2)cc1 | 54.9* | -1.2 | 3.0 | -1.1 | 0.6 | ·
Cc1ccc(/C=C2/SC(=S)N(C3CCCCC3)C2=O)o1 | -7.2 | 1.0 | -5.6 | -0.2 | 7.0 | 1.2
CCNC(=O)C[C@H]1CC[C@H]2[C@@H](COC[C@@H](O)CN2Cc2ccncc2)O1 | · | · | · | -1.6 | · | -0.2
Cc1cccc(C(=O)NC2CCCc3ccccc32)c1 (stereo not given) | 11.1 | · | · | · | · | 0.3
Cc1nc(SCC(=O)c2cccs2)c2oc3ccccc3c2n1 | 56.4* | -2.0 | -5.6 | -3.8 | -0.6 | ·
CN(C)CC(=O)N[C@@H]1CC[C@@H](CCNC(=O)C2CC2)O[C@@H]1CO | · | · | · | · | · | 2.0
CCOC(=O)CN1C(=O)C2(OCCCO2)c2cc(Br)ccc21 | 59.1* | -3.5 | -2.4 | 0.6 | 2.6 | 1.2
COC(=O)c1ccc(/C=N/Nc2nc(-c3ccc(C)cc3)cs2)cc1 | 0.4 | -4.1 | -10.8 | -0.4 | 52.4* | ·
CCCC#Cc1ccc([C@H]2[C@H](CO)N3CCCCN(CC4CC4)C[C@@H]23)cc1 | · | · | · | 1.8 | · | 0.5
Cc1nc(S/C(=C\c2ccc(-c3ccc(C(=O)O)c(Cl)c3)o2)C(=O)O)n[nH]1 | 1.4 | 19.9* | -18.1 | 0.3 | -18.4 | -1.2
Cc1cccc(CN2C(=O)N/C(=C/c3ccc(C)s3)C2=O)c1 | 32.7 | -0.5 | 0.7 | · | 189.5* | ·
CCCC(C(=O)NC(C)(C)CC)N(Cc1ccco1)C(=O)CNS(=O)(=O)c1ccccc1 (stereo not given) | 57.6* | -0.6 | 20.7 | · | 5.6 | 1.1
SMILES | DUSP3 inh | FadD28 FP inh | Y pestis TopoI | BioA inh | MazEF act | TcdB GH inh
CCCNC(=O)C1CCN(c2ccc(S(=O)(=O)N3CCOCC3)cc2Cl)CC1 | 57.3* | -3.5 | -12.5 | · | 3.2 | 0.8
Cc1c(C(=O)O)[nH]c2ccc([N+](=O)[O-])cc12 | -11.3 | -1.4 | 2.8 | · | 4.1 | 0.6
Cc1nc2cc(OCc3cc(C(=O)NC(C)c4cnn(C)c4)no3)ccc2s1 (stereo not given) | 51.1* | 2.4 | 18.9 | -2.7 | 2.7 | 0.0
Cc1ccc(C)c(N2CCN(C(=O)c3ccc(Cn4c(=O)[nH]c5ccccc5c4=O)cc3)CC2)c1 | 51.2* | -6.3 | -2.2 | -0.5 | -21.3 | ·
CC(C)C#Cc1cnc2c(c1)C(=O)N([C@H](C)CO)C[C@H](C)[C@@H](CN(C)C(=O)c1ccc3c(c1)OCO3)O2 | · | · | · | 1.7 | · | 0.2
CCCN(C)C[C@H]1Oc2cc(C#C[C@@H](C)O)ccc2S(=O)(=O)N([C@H](C)CO)C[C@H]1C | · | · | · | -1.3 | · | -1.1
